From PubChem BioAssay come the findings set out here.

Structures are written as SMILES. Active and inactive are the calls of the source. How the calls were made is not given here.

For the assay, the target named is Pantothenate synthetase (Mycobacterium tuberculosis (strain ATCC 25618 / H37Rv)) (UniProt P9WIL5). Put plainly: Coupled enzyme confirmation of inhibitors against recombinant Mtb PanC (AID 375).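 Further: 0% = full reaction with vehicle and 100% = no enzyme background.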 Particulars: coupled enzyme assay; at 10 µM, stronger effect = higher value.
Pantothenate synthetase (Mycobacterium tuberculosis (strain ATCC 25618 / H37Rv)), sequence (P9WIL5 whole entry, looked up): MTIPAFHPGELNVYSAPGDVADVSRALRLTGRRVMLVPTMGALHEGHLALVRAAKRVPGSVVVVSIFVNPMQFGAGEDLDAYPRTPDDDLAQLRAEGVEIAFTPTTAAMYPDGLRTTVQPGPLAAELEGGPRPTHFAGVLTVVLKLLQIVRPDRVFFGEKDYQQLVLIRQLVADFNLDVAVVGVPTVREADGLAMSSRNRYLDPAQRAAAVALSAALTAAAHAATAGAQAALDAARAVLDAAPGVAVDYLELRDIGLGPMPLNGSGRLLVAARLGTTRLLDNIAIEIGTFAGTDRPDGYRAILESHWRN
In general, inhibition refers to how much of the control response was suppressed. With `COc1ccc(CNC(=O)c2cc3c(=O)n4ccccc4nc3n(Cc3ccco3)c2=N)cc1`, the inhibition was 0% (inactive).
Next, `CCCCOCCCNC(=O)c1ccc(NC(C)=O)cc1`: 0% (inactive).
As to `CC1CCN(S(=O)(=O)c2cn(CC(=O)N3CCN(C)CC3)c(=O)c3ccccc23)CC1`, the inhibition is 4% (inactive).
Next, `O=C(Nc1cccc(OCC(=O)N2CCOCC2)c1)C1CCCCC1`: 0% (inactive); `CCOC(=O)C1CCCN(Cc2nc(N)nc(Nc3ccccc3)n2)C1` (stereo not given): 10% (inactive); `OCCN1CCN(CCCN2c3ccccc3Sc3ccc(Cl)cc32)CC1`: 0% (inactive).
Next, `CCS(=O)(=O)N1CCC(C(=O)NCCc2ccc(C)cc2)CC1`: 0% (inactive).
As for `CCCCP(=O)(CCCC)c1ccccc1C(=O)O`, the inhibition is 3% (inactive).
Take `O=C(NCc1cccs1)C(Cc1ccccc1)NS(=O)(=O)c1cccs1` (stereo not given): the inhibition was 8% (inactive).
The figure for `O=C1CCn2nc(-c3ccc(Cl)cc3)cc2N1` is 0% (inactive); for `CCCc1nnc(NC(=O)NCCN2C(=O)C3C4C=CC(C4)C3C2=O)s1` (stereo not given) it is 0% (inactive); for `CC[C@]1(O)C[C@@H]2CN(CCc3c([nH]c4ccccc34)[C@@](C(=O)OC)(c3cc4c(cc3OC)N(C)[C@H]3[C@@](O)(C(=O)OC)[C@H](OC(C)=O)[C@]5(CC)C=CCN6CC[C@]43[C@@H]65)C2)C1` it is 0% (inactive).
Next, `Cc1nc2scc(-c3cccs3)c2c(=O)n1-n1cccc1`: 4% (inactive).
The figure for `COC(=O)c1cc(NC(=O)C2CC=CCC2C(=O)O)cc(C(=O)OC)c1` (stereo not given) is 3% (inactive); for `CCOC(=O)c1ccc(CC2S/C(=C(\C#N)C(C)=O)NC2=O)cc1` (stereo not given) it is 10% (inactive); for `Cc1nc(N)c(C#N)c(-c2cccnc2)c1C` it is 0% (inactive).
Turning to `CC(=O)Nc1ccc(S(=O)(=O)N2CCN(C(C)CCc3ccccc3)CC2)cc1` (stereo not given), the inhibition is 2% (inactive).
The figure for `C/C(=N\O)C(C)/[N+]([O-])=C/c1nc(C)c(C)n1O` (stereo not given) is 0% (inactive); for `COc1cc(S(=O)(=O)n2nnc3ccccc32)c(OC)cc1Cl` it is 3% (inactive); for `O=C(NC1CCS(=O)(=O)C1)OC1CCCCC1` (stereo not given) it is 0% (inactive).
The figure for `COc1ccc(C2C(C(=O)NCCN3CCOCC3)c3ccccc3C(=O)N2C2CCCCC2)cc1` (stereo not given) is 0% (inactive); for `Cc1nnc(SCC2=C(C(=O)O)N3C(=O)[C@@H](NC(=O)Cn4cnnn4)[C@H]3SC2)s1` it is 0% (inactive).
The figure for `O=C(COc1ccc(=O)n(-c2ccccc2)n1)Nc1ccccc1` is 0% (inactive).
With `c1ccc(Cc2nn3c(Cn4cnc5ccccc54)nnc3s2)cc1`, the inhibition is 4% (inactive).
For `CCSc1nnc(NC(=O)c2nn(C(C)C)c(=O)c3ccccc23)s1`, the inhibition was 1% (inactive).
As for `COC(=O)c1ccc(NC(=O)C2C3CCC(C3)C2C(=O)O)cc1` (stereo not given), the inhibition was 0% (inactive).
As to `OC(COc1ccc2ccccc2c1)CN1CCOCC1` (stereo not given), the inhibition is 0% (inactive).
Turning to `COc1ccc(C(=O)N2CCN(C3CCCCC3)CC2)c(OC)c1`, the inhibition was 0% (inactive).
Next, `CN(C)CCOC(c1ccccc1)c1ccccc1` (tested in a mixture with another compound): 0% (inactive).
The figure for `CC1CCCCN1CCNC(=O)c1ccc2c(=O)n(CCc3ccccc3)c(=O)[nH]c2c1` (stereo not given) is 0% (inactive); for `CC(=O)C1=C(O)C(=O)N(Cc2ccco2)C1c1ccc2c(c1)OCO2` (stereo not given) it is 3% (inactive).
As to `CC(=O)c1ccccc1Oc1nc(CN2CCOCC2)nc2scc(-c3cccs3)c12`, the inhibition was 3% (inactive).
Next, `O=C(NCCN1CCN(c2ccccc2)CC1)c1ccc(NC(=O)C2CCCO2)cc1` (stereo not given): 2% (inactive).
For the compound `CCOc1ccc2nc(N3CCC(C(=O)N4CCN(C5CCCCC5)CC4)CC3)sc2c1`, the inhibition was 0% (inactive).
Consider `O=C(O)c1ccc(CSc2ncn[nH]2)cc1`, for which the inhibition is 1% (inactive).
Next, `Cc1ccc(S(=O)(=O)N2CCOCC2)cc1C(=O)Nc1ccccn1`: 0% (inactive).
Take `CC(=O)Nc1cc(N2C(=O)CCC2=O)ccc1Cl`: the inhibition was 0% (inactive).
The figure for `CC(=O)Oc1ccc(-c2ccc(C(=O)O)cc2)cc1` is 4% (inactive); for `O=S(=O)(NCCc1csc(-c2ccccc2)n1)c1ccc2c(c1)OCCO2` it is 4% (inactive); for `CCOC(=O)c1ccc2[nH]c3c(c2c1)CCCCC3=O` it is 0% (inactive).
